# Compound activity: PubChem, Broad Institute
# Shown are actives, neighbours in structure and some others; about 1.2% of the full set was active somewhere.
# PfHsp40 yeast: restores yeast growth despite PfHsp40 toxicity | S. cerevisiae expressing PfHsp40, growth rescue, ATP luminescence | growth rescue, % at 12.5 µM | 340,000 tested, 0.68% active | AID 504582; in the data active = growth rescue above about 28%, passing the limit was not always enough;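 note: yeast W303a lacking pdr1 and pdr3 grown in galactose medium; growth measured after three days at 30 °C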
# TcdB inh: inhibitors of Clostridioides difficile toxin B glycohydrolase. P18177. TcdB glycohydrolase enzymatic assay, plate reader. inhibition, % at 9.99 µM. 350,000 tested, 0.24% active; in the data active = inhibition above about 10%
# Mtb BioA inh: BioA (M. tuberculosis) enzyme inhibition. purified M. tuberculosis BioA enzyme, plate reader. inhibition, % at 9.99 µM. 360,000 tested, 0.096% active; in the data active = inhibition above about 40%
# Y pestis TopoI: Y. pestis Topo-I inhibition via cleavage products. Y. pestis Topo-I cleavage product accumulation, plate reader. activity, % at 10 µM. 360,000 tested, 0.064% active. AID 504884; in the data active = activity above about 50%, passing the limit was not always enough
# PrP 5UTR inh: inhibition of PrP 5' UTR reporter expression. 340,000 tested, 0.35% active. inhibition, % (test concentration not listed). cell-based PrP 5' UTR mRNA reporter, plate reader; in the data active = inhibition above about 52%
# FadD28 FP inh: inhibitors of Mycobacterium tuberculosis FadD28 bisubstrate binding | AID 588549 | FadD28 bisubstrate probe binding, fluorescence polarization | 360,000 tested, 0.22% active | inhibition, % at 12.5 µM; in the data active = inhibition above about 8.5%, passing the limit was not always enough
# PrP UTR cherry: prion 5' UTR mRNA inhibition, cherry-pick retest; shares compounds with PrP 5UTR inh; cell-based prion protein 5' UTR reporter, plate reader; inhibition, % at 2.5 µM; 1,100 tested, 48% active; in the data active = inhibition above about 54%
# Numbers stand for hits; n = inactive; u = inconclusive; x = no result given.
SMILES,PfHsp40 yeast,TcdB inh,Mtb BioA inh,Y pestis TopoI,PrP 5UTR inh,FadD28 FP inh,PrP UTR cherry
CCC(=O)Nc1ccc(C(=O)Cn2ncc(Cl)c(Cl)c2=O)cc1,n,n,n,n,n,n,x
Cc1cccc(/C=N/n2c(COc3ccccc3)n[nH]c2=S)c1,n,n,n,n,n,n,x
C[C@@H]1CN([C@H](C)CO)S(=O)(=O)c2ccc(Br)cc2O[C@@H]1CN(C)C(=O)C1CC1,x,n,n,x,x,x,x
Nc1ncnc(Oc2cccc3cccnc23)c1[N+](=O)[O-],n,n,x,n,67,n,n
Cc1noc(C)c1S(=O)(=O)N(C)C[C@H]1Oc2ccc(NC(=O)Nc3cccc4ccccc34)cc2CC(=O)N([C@@H](C)CO)C[C@@H]1C,x,n,n,x,x,x,x
CN1CCN(C(=O)C[C@H]2CC[C@H]3[C@@H](COc4ccc(NC(=O)C5CC5)cc4C(=O)N3C)O2)CC1,x,n,n,x,x,x,x
CCN1C=C(C(=O)c2ccccc2)C(=O)CC1,n,n,n,n,60.5,n,n
COCc1c(Br)c(C)nc(OCC(=O)N/N=C/c2ccco2)c1C#N,n,n,x,n,n,n,x
C[C@H](NC(=O)C[C@H]1CC[C@@H](NC(=O)Cc2ccccn2)[C@H](CO)O1)c1ccccc1,x,n,n,x,x,x,x
O=C(N/N=C/c1ccncc1)c1cccc(N/N=C/c2ccncc2)c1,n,n,x,n,71.6,n,n
COc1ccc(S(=O)(=O)Nc2ccc3c(c2)C(=O)N([C@H](C)CO)C[C@@H](C)[C@H](CN(C)C(=O)NC(C)C)O3)cc1,x,x,n,x,x,x,x
O=C(N/N=C/c1ccc(-c2cccc([N+](=O)[O-])c2)o1)c1ccccc1O,n,n,x,n,n,n,x
CC(C)(C)n1ncc2c(=O)n(CC(=O)OCc3ccccc3)cnc21,n,x,n,n,60,n,n
Cc1ccc2oc(/N=C(\N)NC(=O)C3CC3)nc2c1,n,n,n,n,n,n,x
COc1ccc(NC2Oc3cc4c(cc3C(c3cc(OC)c(OC)c(OC)c3)C2C)OCO4)cc1 (stereo not given),n,n,x,n,61,n,n
COc1ccc(C)c2sc(NC(=O)c3cccc(N4C(=O)CCC4=O)c3)nc12,n,n,n,n,n,n,x
N/C(=N\OCc1ccc([N+](=O)[O-])cc1)c1ccccn1,n,x,x,x,85.2,x,79.9
CNC[C@H]1Oc2ccc(NC(=O)C3CC3)cc2C(=O)N([C@@H](C)CO)C[C@H]1C,x,n,n,x,x,x,x
COc1ccc(Oc2nccc(-c3ccc(F)cc3)c2C#N)cc1,n,x,n,n,76.4,n,n
O=C(Cc1ccc(Cl)cc1)Nc1ccc(C(=O)N2CCOCC2)cc1,n,n,x,n,63,n,n
O=C(NCN1CCN(c2ccccc2F)CC1)c1ccccc1,n,x,n,n,n,n,x
Cc1cccc(C(=O)NCN2CCN(c3ccccc3C#N)CC2)c1,n,n,n,n,82,n,n
Cc1ccc(NC(=O)Cn2nnc(-c3ccccc3NC(=O)c3cccs3)n2)cc1,n,x,n,n,n,n,x
O=C(/C=C/c1cccs1)Nc1ccc(Br)cn1,n,x,x,n,61,n,84
COc1cccc(S(=O)(=O)Nc2ccc3c(c2)[C@@H]2C[C@H](CC(=O)N[C@@H](C)c4ccccc4)O[C@@H](CO)[C@@H]2O3)c1,x,n,n,x,x,x,x
SMILES,PfHsp40 yeast,TcdB inh,Mtb BioA inh,Y pestis TopoI,PrP 5UTR inh,FadD28 FP inh,PrP UTR cherry
COc1cc2c(c(OC)c1OC)-c1ccc(O)c(=O)cc1C(NC(C)=O)CC2 (stereo not given),n,n,n,n,63,n,86
COc1cc(NC(=O)c2cccs2)c(C(=O)OCC(=O)c2cc(C)n(-c3ccccc3)c2C)cc1OC,n,x,n,n,70.9,n,73.2
COc1cc(C2C3=C(Nc4ncnn42)c2ccccc2CC3)cc(OC)c1OC (stereo not given),n,x,n,n,62,n,86
COC1=C/C(=C/c2c(N)n3cc(C)sc3nc2=O)C=CC1=O,n,n,n,n,n,n,x
C[C@@H]1CCCCO[C@H](CN(C)C(=O)c2ccccc2)[C@@H](C)CN([C@@H](C)CO)C(=O)c2cc(NS(=O)(=O)c3ccccc3)ccc2O1,x,n,n,x,x,x,x
COc1ccc(-c2cc(-c3cc(C)ccc3O)[nH]n2)cc1,u,n,x,n,n,n,x
CC(C)c1ccccc1NC(=S)N1CCN(S(=O)(=O)c2cccs2)CC1,n,n,n,n,87,n,n
C[C@@H]1CN([C@H](C)CO)C(=O)c2cccc(NS(=O)(=O)c3ccc(F)cc3)c2O[C@H]1CN(C)Cc1ccncc1,x,n,n,x,x,x,x
C=CCn1c(SCc2c(C)noc2C)nc2ccccc2c1=O,n,x,n,n,67,n,82
CO[C@H]1CN(C)C(=O)c2cc(NS(=O)(=O)CC(F)(F)F)ccc2OC[C@@H](C)N(CC2CCCCC2)C[C@@H]1C,x,x,n,x,x,x,x
C[C@H]1CN([C@@H](C)CO)C(=O)c2cccc(NS(=O)(=O)c3ccccc3)c2O[C@H]1CN(C)C(=O)Nc1ccc(C(F)(F)F)cc1,x,n,n,x,x,x,x
COc1ccc(CN(C)C[C@H]2OCCCC[C@H](C)Oc3ccc(NS(=O)(=O)c4ccc(C)cc4)cc3C(=O)N([C@H](C)CO)C[C@@H]2C)cc1,x,n,n,x,x,x,x
COc1cc(SC)ccc1C(=O)Nc1ccc(Br)cn1,n,n,n,n,68,n,67
Cc1ccsc1/C=N/Nc1cccc(C(=O)O)c1,n,n,x,n,72.3,n,67.7
CC(C)(C)[C@H]1COC(=O)CCCC/C=C\C[C@H](CC(=O)NCCO)C(=O)N1,n,n,n,n,57.8,n,u
O=C(N[C@H]1CC[C@@H](CCNS(=O)(=O)Cc2ccccc2)O[C@@H]1CO)c1cnccn1,x,n,n,x,x,x,x
COC(=O)C1=C(C)OC(N)=C(C#N)C1c1c(C)nn(-c2ccccc2)c1Cl (stereo not given),n,x,n,n,n,n,x
O=C(O)Cn1cc(C(=O)c2ccco2)c2ccccc21,n,x,n,n,n,n,x
CC1CCN(C(=O)/C(=C\c2cccs2)NC(=O)c2ccccc2)CC1,n,n,x,n,59.1,n,n
Cc1ccc(/C=N/Nc2ccc(C(=O)O)cc2)s1,123.1,n,n,n,63.3,u,53.5
Cc1ccc(Cn2ccc(-c3cnc(-c4ccccc4)s3)n2)cc1,n,x,n,n,n,n,x
O=C(Nc1nc(-c2ccccn2)cs1)c1ccc(Cl)s1,n,n,n,n,n,n,x
Cc1ccc(-n2cccn2)c(CN2CCCC(CNC(=O)c3ccc(F)cc3)C2)c1 (stereo not given),n,n,n,n,80.0,n,n
